# Compound activity (PubChem)
# TDP1 cell CPT: qHTS for Inhibitors of human tyrosyl-DNA phosphodiesterase 1 (TDP1): qHTS in cells in presence of CPT; chicken DT40 Tdp1-/-;hTDP1 cells + 20 nM CPT, ATP luminescence, 48 h; Potency, µM (doses to about 46.2 µM), for the others: at the highest dose activity change, negative = growth inhibition, usual class: inhibitors; 420,000 compounds, 12% hits; AID 686979, 2013; note: potency is the fitted concentration of half-maximal effect; nearly all actives have a fitted effect of over 55% in size
#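 Cell growth measured by CellTiter-Glo luminescence after a minimum 48 h, 37 C compound exposure with 20 nM CPT in Tdp1-knockout DT40 cells stably expressing hTDP1, seeded 400/well; qHTS titration format.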
# ELG1 DNA repair: qHTS screen for small molecules that inhibit ELG1-dependent DNA repair in human embryonic kidney (HEK293T) cells expressing luciferase-tagged ELG1 | Potency, µM (highest dose often 46.1 µM), inactives show at the highest dose activity change, negative = inhibition, most hits filed as inhibitors | HEK293T ELG1-luciferase reporter, luminescence, 16 h; DNA damage induced by 5-fluorouridine | 330,000 compounds, 2.3% hits; note: potency is the fitted concentration of half-maximal effect; nearly all actives have a fitted effect of over 55% in size
#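 DMSO vehicle served as the neutral condition. Each well held 2,000 cells given 5-fluorouridine plus compound; after 16 hr at 37 °C/5% CO2, ONE-Glo was added and luciferase measured 30 min later.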
# DT40 TDP1 no CPT: qHTS for Inhibitors of human tyrosyl-DNA phosphodiesterase 1 (TDP1): qHTS in cells in absence of CPT. DT40 Tdp1-/- hTDP1 cells, no CPT, ATP luminescence, 48 h. Potency, µM (highest dose often 46.2 µM), for inactives: at the highest dose activity change, negative = growth inhibition, most hits filed as inhibitors. 420,000 compounds, 15% hits. AID 686978, 2013; note: potency is the fitted concentration of half-maximal effect; nearly all actives have a fitted effect of over 55% in size
#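 Readout: luminescence from CellTiter-Glo after 30 min in the dark at RT. Cells: DT40 Tdp1-/- with stable hTDP1, 400/well. Exposure: compounds alone, ≥48 hr, 37 °C.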
# HT1080 IDH1KD tx: qHTS for induction of synthetic lethality in tumor cells producing 2HG: qHTS for the HT-1080-IDH1KD cell line; HT-1080 IDH1 knockdown viability, ATP luminescence, 48 h; Potency, µM (doses to about 46.1 µM), for inactives: at the highest dose activity, negative = toxicity, most hits filed as cytotoxic; 360,000 compounds, 2% hits;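 note: potency is the fitted concentration of half-maximal effect; 0% = DMSO wells and -100% = cell-free medium wells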
#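 Knockdown cells (IDH1KD HT-1080) received compounds 2 h after plating at 750 cells/well and were kept 48 h at 37 °C in 5% FBS RPMI. A CellTiter-Glo luminescence read gave % activity for curve fitting.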
# IL1B secr inh: qHTS for Inhibitors of Inflammasome Signaling: IL-1-beta AlphaLISA Primary Screen. THP-1 LPS/ATP IL-1B secretion, AlphaLISA, 16 h; active compounds read low. activity change, % at 57.5 µM. 360,000 compounds, 4.7% hits. AID 743279, 2014; in the data active = activity change below about -50%; inconclusive = mostly about -30% to -49%
#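 Secreted IL-1B measured by AlphaLISA bead assay after 16 h compound exposure of THP-1 cells; compounds (final up to 57.5 uM) added 1 h before LPS (250 ng/mL) and ATP (1.25 mM) stimulation; lower signal means less secretion.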
# HT1080-NT tox: qHTS for induction of synthetic lethality in tumor cells producing 2HG: qHTS for the HT-1080-NT fibrosarcoma cell line; HT-1080-NT fibrosarcoma viability, CellTiter-Glo ATP luminescence, 48 h; 360,000 compounds, 1.6% hits; Potency, µM (top dose mostly 46.1 µM), for the others: at the top dose activity, negative = less viability, hits mostly cytotoxic;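 note: NT is the 2HG producing partner of a matched IDH1 knockdown line; potency is the fitted concentration of half-maximal effect; 0% = DMSO-treated cells and -100% = media-only wells without cells; nearly all actives have a fitted effect of over 55% in size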
#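 Compounds were tested in concentration-response format on HT-1080-NT cells for 48 hours at 37 degrees C. Cell viability came from CellTiter-Glo luminescence; curves were classified by r2, response magnitude and activity.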
# * hit, by the source's call; ? = inconclusive; / = not tested or not shown; [ ] = another dose, or the depositor's remark. Rows were chosen to be rich in hits. Some 19% of all compounds tested hit in one or more screens of this group. Unless noted, calls come from the whole dose curve; as a rule, active = well fitted curve in the direction sought with a large enough effect; inconclusive = small, poorly fitted or top-dose-only effect, or another doubt; inactive = no such curve, though single readings can be large; an effect the other way counts as inactive or inconclusive. Unless noted, % is set by controls: 0 for no effect and ±100 for the full control effect.
SMILES,TDP1 cell CPT,ELG1 DNA repair,DT40 TDP1 no CPT,HT1080 IDH1KD tx,IL1B secr inh,HT1080-NT tox
COc1ccc(/C=N/N2C(=O)CSC2=S)cc1,?,/,?,18%,4,-2%
CCn1c(=O)c([N+](=O)[O-])c(NCCc2ccccc2)c2ccccc21,?,-23%,?,-19%,?,-14%
Cc1ccc(CNC(=O)CSC2=Nc3ccccc3N=C(c3ccc(F)cc3)C2)cc1,-11%,/,6%,/,/,/
COc1ccccc1CCNC(=O)c1ccc2c(c1)c(C)c(C)n2C,7.3µM*,/,7.3µM*,/,/,/
CN1c2ccccc2C(C)(C)C12C=Cc1cc(O)ccc1O2 (configuration not stated),13µM*,3%,16µM*,?,-74*,?
COCc1ccc(CN2Cc3cc(Cl)ccc3OC(C)C2)o1 (configuration not stated),12%[9.04 µM],/,-17%,/,/,/
COc1ccc(-n2c(=O)c(C)nc3cnc(N4CCNCC4)nc32)cc1,1%,/,-5%,/,/,/
Cc1cccc(Oc2ccc(NC(=O)C3CC=CCC3C(=O)O)cc2)c1 (configuration not stated),-29%,?,2.1µM*,-9%,22,-2%
CCCCCCCCNC(=O)c1cccnc1SCC(=O)Nc1ccc(OC)cc1OC,-26%,?,21µM*,-1%,15,-4%
CCNC(=O)c1ccc2c(c1)sc1nc(-c3cccc(OC)c3)cn12,6.5µM*,/,7.3µM*,/,/,/
O=C(COc1ccc(Cl)cc1)Nc1nnc(S(=O)(=O)N2CCc3ccccc32)s1,?,/,18µM*,/,/,/
CC(=O)Nc1ccc(OCC(=O)Nc2ccc(Cl)c(S(=O)(=O)N3CCOCC3)c2)cc1,/,5.8µM*,/,/,/,/
COc1cccc(NC(=O)COC(=O)c2cc(=O)c3ccccc3o2)c1,?,?,?,-5%,10,-5%
O=C(O)c1ccc(NC(C(=O)c2ccccc2)c2ccccc2)cc1 (configuration not stated),-2%,/,-9%,-1%,2,-5%
Cc1ccccc1NC(=O)/C=C/c1ccc([N+](=O)[O-])s1,0.92µM*,?,0.82µM*,3.7µM*,-102*,4.1µM*
COc1cc(N=c2ssnc2Cl)cc(OC)c1OC,3.3µM*,-1%,2.6µM*,0%,2,0%
CCOC(=O)N1CCN(C(=O)c2ccc(Cn3c(=S)[nH]c4cc5c(cc4c3=O)OCO5)cc2)CC1,23µM*,23µM*,16µM*,-9%,-9,-6%
CCCS(=O)(=O)c1nc(S(=O)(=O)c2ccc(C)cc2)c(N2CCN(CCO)CC2)s1,14%,1%,-16%,0%,-14,7%
COCC(C)n1c(SCC(=O)N2CCc3ccccc3C2)nc2ccccc2c1=O (configuration not stated),2.3µM*,?,1.8µM*,-1%,-24,-4%
N#C/C(=C\c1cccnc1)C(=O)Nc1ccccc1,-5%,18%,?,19%,4,22%
CCOC(=O)N1CCN(Cc2ccc3c(c2)CN(C(=O)c2noc4c2CCCC4)CCO3)CC1,-13%[9.04 µM],/,21µM*,/,/,/
CCC(C)C(=O)N1CCCC(c2nc(-c3cccs3)no2)C1 (configuration not stated),-21%,?,?,1%,-15,1%
CCN(CCCNC(=O)c1cc2c(-c3cccc(OC)c3)nn(C)c2s1)Cc1ccccc1,9.2µM*,?,?,?,-84*,?
COc1ccc(OC)c(CNC(=O)C(C)n2nc(C)c3c(C)n(-c4ccccc4)nc3c2=O)c1 (configuration not stated),-13%,-15%,-1%,-7%,9,-5%
CC1CCCC(NC(=O)CN2C(=O)NC(C)(c3cc(F)ccc3F)C2=O)C1C (configuration not stated),-8%,13%,3%,-1%,-11,9%
SMILES,TDP1 cell CPT,ELG1 DNA repair,DT40 TDP1 no CPT,HT1080 IDH1KD tx,IL1B secr inh,HT1080-NT tox
COc1ccccc1-n1cc(-c2ccc(C)cc2)nc1S(=O)(=O)CC(=O)Nc1ccccc1C(F)(F)F,?,/,16µM*,/,/,/
CC(C)CC(NC(=O)c1ccc(Cl)cc1)C(=O)OCC(=O)c1ccc2c(c1)NC(=O)CO2 (configuration not stated),12µM*,?,12µM*,8.2µM*,-86*,10µM*
C[C@H]1CN=C(Nc2ccccc2)N1CC1CCC1,-1%,-2%,1%,-2%,7,2%
CCc1ccc(NC(=O)c2nc(SCc3ccccc3F)ncc2Cl)cc1,-30%,/,-29%,/,/,/
COc1cc(C(=O)N2CCN(c3cccc(C)c3C)CC2)cc(OC)c1OC,0.82µM*,?,0.82µM*,0.82µM*,106,1.2µM*
CCN(Cc1ccccc1)S(=O)(=O)c1ccc(C(=O)N(CCCN(C)C)c2nc3cc4c(cc3s2)OCO4)cc1,?,?,-27%,?,-73*,?
Cc1cccnc1NC(=O)CN1C(=O)c2ccccc2S1(=O)=O,8%,0%,2%,7%,18,1%
CC(=O)Oc1ccc2ccc3ccc(C(C)=O)cc3c2c1,?,/,18µM*,?,?,-23%
